{"source": "the OligoGym collection"}
{"biological_target": "METTL21D", "experiment": "pooled miR-30 sensor sort-seq; sequence = guide strand", "settings": "shRNA"}
{"sequence": "TATAGAACTACATTTGTAGTTA", "sensor-assay potency score (higher = more potent)": 0.621}
{"sequence": "TTGCAATTCCTCAAGATCGGTG", "sensor-assay potency score (higher = more potent)": -0.436}
{"sequence": "TATACTGCTGTAGTCGTAGCAC", "sensor-assay potency score (higher = more potent)": 0.182}
{"sequence": "TTGGCTTGAACAGAACCAGTGA", "sensor-assay potency score (higher = more potent)": 0.803}
{"sequence": "TTGTAGTTATTCAAAAACCTTT", "sensor-assay potency score (higher = more potent)": -1.15}
{"sequence": "TAGCACTGTACCATCCCGCTTC", "sensor-assay potency score (higher = more potent)": 0.175}
{"sequence": "TTTAAGAAGAACTTGATGCTGA", "sensor-assay potency score (higher = more potent)": 0.983}
{"sequence": "TGAACTAAGTAACCTAAGCTGG", "sensor-assay potency score (higher = more potent)": -0.584}
{"biological_target": "MET", "experiment": "pooled miR-30 sensor sort-seq; sequence = guide strand", "settings": "shRNA"}
{"sequence": "TATTCTTGTGTGAAAAGTCTGA", "sensor-assay potency score (higher = more potent)": 0.132}
{"sequence": "TTGAGTTTGCAGACTTTCCAAA", "sensor-assay potency score (higher = more potent)": -0.558}
{"sequence": "TGATCGAGAAACCACAACCTGC", "sensor-assay potency score (higher = more potent)": -1.33}
{"sequence": "TAGAATGACATTCTGGATGGGT", "sensor-assay potency score (higher = more potent)": 0.522}
{"sequence": "TTCATTGAAATGCACAATCAGG", "sensor-assay potency score (higher = more potent)": -0.957}
{"sequence": "TTTCTTGCCATCATTGTCCAAC", "sensor-assay potency score (higher = more potent)": -0.767}
{"sequence": "TTAAACACTTCCTTCTTTGTGG", "sensor-assay potency score (higher = more potent)": 0.061}
{"sequence": "TTGCTTTGTGCGAACACCCCGA", "sensor-assay potency score (higher = more potent)": 0.0698}
{"sequence": "TTGATATTGAGACAACACCAGC", "sensor-assay potency score (higher = more potent)": -1.2}
{"sequence": "TATGTCAGCAGTATGATTGTGG", "sensor-assay potency score (higher = more potent)": 0.148}
{"sequence": "TTCTGTGAGAATACACTCCAGA", "sensor-assay potency score (higher = more potent)": -0.115}
{"sequence": "TATATTAAACACTTCCTTCTTT", "sensor-assay potency score (higher = more potent)": 0.147}
{"biological_target": "MEX3D", "experiment": "pooled miR-30 sensor sort-seq; sequence = guide strand", "settings": "shRNA"}
{"sequence": "TTGGCGTGGAAGTCGCTGTCGG", "sensor-assay potency score (higher = more potent)": -0.234}
{"sequence": "TTGACGCTTTTCTTGCGGCTGC", "sensor-assay potency score (higher = more potent)": -0.68}
{"sequence": "TAGGTGTGCGTCCGCTGCTGGA", "sensor-assay potency score (higher = more potent)": -1.39}
{"sequence": "TTGATGTAGGTGTTTGTCTTGG", "sensor-assay potency score (higher = more potent)": -0.318}
{"sequence": "TTGCCGGAGCCGCTGTAGGGGC", "sensor-assay potency score (higher = more potent)": -1.61}
{"sequence": "AAGTCGAAGCCGAAGTCGCAGT", "sensor-assay potency score (higher = more potent)": -0.692}
{"sequence": "TAGGTGTTTGTCTTGGCCCGCA", "sensor-assay potency score (higher = more potent)": 0.155}
{"sequence": "TGATGTAGGTGTTTGTCTTGGC", "sensor-assay potency score (higher = more potent)": 0.554}
{"sequence": "TGGTCGGCCAGCAGCGTCGGGG", "sensor-assay potency score (higher = more potent)": -1.69}
{"sequence": "TTGACCGTGGAGCAGCCGCTGA", "sensor-assay potency score (higher = more potent)": -1.71}
{"sequence": "TTGATCTTGCAGCCCTGGCGAC", "sensor-assay potency score (higher = more potent)": -1.24}
{"sequence": "AGGAAGTCGAAGTCGAAGCCGA", "sensor-assay potency score (higher = more potent)": -1.39}
{"biological_target": "MFNG", "experiment": "pooled miR-30 sensor sort-seq; sequence = guide strand", "settings": "shRNA"}
{"sequence": "AATGAAGACATCGTGTAGCTGT", "sensor-assay potency score (higher = more potent)": 0.421}
{"sequence": "TCGGTGAAGACAAATGTCTGTT", "sensor-assay potency score (higher = more potent)": -0.485}
{"sequence": "TTGCGATTGATGCAGAAGCCAG", "sensor-assay potency score (higher = more potent)": -1.46}
{"sequence": "TTGTCATCGTCCACATGGCAGA", "sensor-assay potency score (higher = more potent)": -1.57}
{"sequence": "TCGAACTCAGCAGCCATCTTGC", "sensor-assay potency score (higher = more potent)": -1.05}
{"sequence": "TAGTTGTCATCGTCCACATGGC", "sensor-assay potency score (higher = more potent)": -0.357}
{"sequence": "TCTTGCAGGACAGAGCTGGGTG", "sensor-assay potency score (higher = more potent)": -0.336}
{"sequence": "TCACATAGTTGTCATCGTCCAC", "sensor-assay potency score (higher = more potent)": -0.585}
